# Assay outcomes from PubChem.
# TDP1 cell noCPT: qHTS for Inhibitors of human tyrosyl-DNA phosphodiesterase 1 (TDP1): qHTS in cells in absence of CPT | Potency, µM (doses to about 46.2 µM), most hits filed as inhibitors | DT40 Tdp1-/- hTDP1 cells, no CPT, ATP luminescence, 48 h | 420,000 tested, 15% active; further: nearly all actives have a fitted effect of over 55% in size
#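 DT40 Tdp1-/-;hTDP1 cells, no CPT (DMSO vehicle only), 400 cells/well; compounds pin-transferred; ≥48 hr, 37 °C; CellTiter-Glo 30 min RT dark, luminescence read.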
# IL-1B inflam inh: qHTS for Inhibitors of Inflammasome Signaling: IL-1-beta AlphaLISA Primary Screen; THP-1 LPS/ATP IL-1B secretion, AlphaLISA, 16 h; hits give low values; activity change, % at 57.5 µM; 360,000 tested, 4.7% active; AID 743279, 2014; in the data active means activity change below about -50%; inconclusive means mostly about -30% to -49%
#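 THP-1 cells pretreated 1 hr with compounds (up to 57.5 uM final), then stimulated with LPS (250 ng/mL final) plus ATP (1.25 mM final); secreted IL-1B measured by AlphaLISA after 16 hr, decreased signal indicating inhibition.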
# TDP1 cell CPT: qHTS for Inhibitors of human tyrosyl-DNA phosphodiesterase 1 (TDP1): qHTS in cells in presence of CPT | chicken DT40 Tdp1-/-;hTDP1 cells + 20 nM CPT, ATP luminescence, 48 h | Potency, µM (doses to about 46.2 µM), hits mostly inhibitors | 420,000 tested, 12% active; further: nearly all actives have a fitted effect of over 55% in size
#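 Chicken DT40 Tdp1-/- cells stably complemented with human TDP1 were seeded at 400 cells/well in medium containing 20 nM camptothecin, exposed to pin-transferred compounds, and grown at 37 °C for at least 48 hr. Viability was read as ATP luminescence.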
# ALOX12 inh: Primary qHTS assay for inhibitors of human arachidonate 12S-lipoxygenase (ALOX12): Round 2; Potency, µM (doses to about 108 µM), usual class: inhibitors; purified 12hLO, xylenol orange hydroperoxide absorbance; Polyunsaturated fatty acid lipoxygenase ALOX12 (Homo sapiens), P18054; 580,000 tested, 1.1% active
#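 Hydroperoxide product was detected by ferrous iron/xylenol orange as the 573 to 405 nm absorbance ratio. Arachidonic acid at 40 uM (final) was turned over for 30 min at room temperature by 150 nM human 12hLO, pH 7.0 Hepes buffer, after 15 min compound preincubation.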
# HT1080NT lethal: qHTS for induction of synthetic lethality in tumor cells producing 2HG: qHTS for the HT-1080-NT fibrosarcoma cell line; HT-1080-NT fibrosarcoma viability, CellTiter-Glo ATP luminescence, 48 h; Potency, µM (top dose mostly 46.1 µM), usual class: cytotoxic; 360,000 tested, 1.6% active; AID 686970, 2013;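 further: NT is the 2HG producing partner of a matched IDH1 knockdown line; nearly all actives have a fitted effect of over 55% in size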
#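 A 48-hour cytotoxicity screen used HT-1080-NT cells plated 2 hours before compound delivery. ATP-based CellTiter-Glo luminescence measured viability, normalized to DMSO and no-cell controls.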
# HT1080 IDH1KD tx: qHTS for induction of synthetic lethality in tumor cells producing 2HG: qHTS for the HT-1080-IDH1KD cell line | Potency, µM (doses to about 46.1 µM), most hits filed as cytotoxic | 360,000 tested, 2% active | HT-1080 IDH1 knockdown viability, ATP luminescence, 48 h | AID 686971, 2013
#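 Assay cells: HT-1080 with IDH1 knockdown, 750 per well, RPMI/5% FBS. Exposure: 48 h at 37 °C following 2 h pre-incubation. Read: CellTiter-Glo luminescence; fitted concentration-response, curve class assigned.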
# A number is an active result; – = inactive; ? = inconclusive; · = not tested or not shown. Only a selection was taken, and hits are over-represented in it overall. Unless noted, the call rests on the fitted dose curve; in most records, active means well fitted curve in the direction sought with a large enough effect; inconclusive means small, poorly fitted or top-dose-only effect, or another doubt; inactive means no such curve, though single readings can be large; an effect the other way counts as inactive or inconclusive.
SMILES,TDP1 cell noCPT,IL-1B inflam inh,TDP1 cell CPT,ALOX12 inh,HT1080NT lethal,HT1080 IDH1KD tx
CCOc1ccc(C(=O)c2cnc3ccc(Cl)cc3c2S(=O)(=O)c2ccc(C)cc2)cc1,5.17µM,·,5.8µM,–,·,·
CC[C@@H]1C=C(C(=O)O)[C@H](c2ccc(Cl)cc2)N1S(=O)(=O)c1ccc(C)cc1,–,–,–,?,–,–
CCN(CC)CCNC(=O)c1ccc2c(=O)n3nc(Nc4ccccc4)sc3nc2c1,4.61µM,·,5.8µM,?,·,·
CC(C)Oc1cccc(C(=O)NC(=S)Nc2ccccc2)c1,?,–,?,22.4µM,–,–
CCOc1cc(C(=O)Nc2ccc3nc(N4CCN(C)CC4)cc(C)c3c2)cc(OCC)c1OCC,4.61µM,·,18.4µM,–,·,·
Cc1ccccc1NC(=O)c1cc2ccccc2o1,–,–,–,–,–,–
CN(C(=O)CSc1nc(-c2ccccc2)no1)c1ccc(F)cc1,?,·,?,–,·,·
CC(=O)Nc1cccc(NC(=O)c2ccc3c(c2)S(=O)(=O)N=C(C)N3CC(C)C)c1,·,·,·,–,·,·
CC(C)C(=O)NC(Nc1cccc2ccccc12)C(Cl)(Cl)Cl (stereo not drawn),·,·,·,11µM,·,·
Cc1ccccc1OCCCCc1c(C)n[nH]c1C,18µM,–,?,?,?,?
CC1C(=O)N(Cc2cn(CCC3OCCO3)nn2)CCS(=O)(=O)N1Cc1ccc(-c2ccc(Cl)c(Cl)c2)cc1 (stereo not drawn),6.51µM,–,14.6µM,–,?,?
COc1ccc(CN(C)CC(O)COC(c2ccc(OC)cc2)c2ccc(OC)cc2)cc1 (stereo not drawn),23µM,?,?,?,21µM,?
COc1ccccc1C(NC(=O)C1CCN(CCOc2ccc(Cl)cc2Cl)CC1)c1ccccn1 (stereo not drawn),?,–,?,?,?,15µM
CCN(CC)c1ccc(NC(=O)c2c(OC)cccc2OC)c(C)c1,–,–,–,–,–,–
CCN(CC)c1cc(C)nc(Nc2ccc(NC(=O)CCCc3ccccc3)cc2)n1,·,·,·,–,·,·
O=C(/C=C/c1ccccn1)c1ccc(Br)cc1O,18µM,–,21µM,?,–,–
COc1ccc(-c2nc(C)c(CCNC(=O)C(=O)Nc3cccc(F)c3)s2)cc1OC,·,·,·,–,·,·
O=C1C(Nc2ccccc2)=C/C(=N/S(=O)(=O)c2cccs2)c2ccccc21,4.6µM,-99,2.9µM,·,?,?
Cc1cc(OCCN2CCOCC2)c(C)c2c1CC[C@@H]([C@H](C)C(=O)NC(C)(C)C)C2,·,·,·,–,·,·
COCCN1CCN(C[C@@H]2C=C(C)[C@H](Cc3nnc(-c4ccc(OC)cc4)o3)C[C@H]2C(C)C)CC1,·,·,·,–,·,·
CC(=O)N1CCN(c2ccccc2NC(=O)c2ccc(Br)o2)CC1,–,–,?,–,–,–
Cc1nc(-c2cccc(N3CC(C(=O)NC4CCCCCCC4)CC3=O)c2)no1 (stereo not drawn),·,·,·,–,·,·
Cn1cc(S(=O)(=O)N2CCCCC2)cc1C(=O)Nc1cccc(C#N)c1,?,·,?,–,·,·
COc1cc2[nH]cc(C(=O)NCc3cccs3)c(=O)c2cc1OC,–,–,–,–,20µM,?
O=C(NCc1cccnc1)C1CCN(Cc2cc3ccccc3n2Cc2ccccc2)CC1,13µM,·,?,–,·,·
CN(Cc1ccc(OC(F)F)cc1)C(=O)c1ccc(S(=O)(=O)N(C)c2ccccc2)cc1,–,–,?,–,–,–
Brc1ccc(-c2nc3ccccn3c2Nc2ccc3c(c2)OCCO3)o1,?,·,25.9µM,–,·,·
